Compounds with a hit are over-represented: about 9% of the library has one in this group of screens.
12-LOX inh = ALOX12 (human) lipoxygenase inhibition; Potency, µM (doses to about 108 µM), for the others: at the top dose activity change, negative = inhibition, actives largely listed as inhibitors; AID 1671190; P18054; actives 1.1% (n = 580,000); purified 12hLO, xylenol orange hydroperoxide absorbance; further: on the % scale 0 is the no-effect control and ±100 the full control effect
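Hydroperoxide product was detected by ferrous iron/xylenol orange as the 573 to 405 nm absorbance ratio. Arachidonic acid at 40 uM (final) was turned over for 30 min at room temperature by 150 nM human 12hLO, pH 7.0 Hepes buffer, after 15 min compound preincubation.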
PLK1 PBD inh = PLK1 (human) polo-box domain binding inhibition; Plk1 PBD binding of FITC phosphopeptide, fluorescence polarization; P53350; Potency, µM, without a hit: max response, negative = inhibition, hits mostly inhibitors; actives 2.8% (n = 360,000); AID 720504; further: series mostly up to about 57 µM; on the % scale 0 is the no-effect control and ±100 the full control effect; nearly all actives have a fitted effect of over 65% in size
G9a inh = blocks human histone lysine methyltransferase G9a. Q96KQ7. G9a H3K9 monomethylation, AlphaScreen, 2 h. actives 8.8% (n = 350,000). Potency, µM (titrated, usually from 102 µM), for the others: at the highest dose activity, negative = inhibition, usual class: inhibitors; further: on the % scale 0 is the no-effect control and ±100 the full control effect; nearly all actives have a fitted effect of over 75% in size
Target sequence (Q96KQ7 913-1193 limits assumed): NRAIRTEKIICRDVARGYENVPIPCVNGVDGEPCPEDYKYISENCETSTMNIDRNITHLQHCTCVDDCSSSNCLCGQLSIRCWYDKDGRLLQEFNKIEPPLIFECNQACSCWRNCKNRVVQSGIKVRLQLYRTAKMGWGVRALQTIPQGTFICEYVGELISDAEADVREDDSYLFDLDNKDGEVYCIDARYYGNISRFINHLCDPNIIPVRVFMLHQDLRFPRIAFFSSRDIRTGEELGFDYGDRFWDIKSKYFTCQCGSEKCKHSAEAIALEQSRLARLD
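G9a (20 nM) preincubated 15 min RT with compounds, then 500 nM biotinylated H3K9 peptide and 20 uM SAM added; 2 h RT reaction. Monomethyl-H3K9 product detected by AlphaScreen with anti-H3K9me1 antibody, streptavidin donor and anti-rabbit IgG acceptor beads.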
HP1b chromo inh = blocks HP1-beta chromodomain binding to methylated histone tails; AID 540317; P83916; AlphaScreen HP1-beta / biotin-H3K9me3 peptide binding; Potency, µM (highest dose often 114 µM), inactives show at the highest dose activity change, negative = inhibition, actives largely listed as inhibitors; actives 0.56% (n = 390,000); further: nearly all actives have a fitted effect of over 70% in size
Target sequence (P83916 whole entry, looked up): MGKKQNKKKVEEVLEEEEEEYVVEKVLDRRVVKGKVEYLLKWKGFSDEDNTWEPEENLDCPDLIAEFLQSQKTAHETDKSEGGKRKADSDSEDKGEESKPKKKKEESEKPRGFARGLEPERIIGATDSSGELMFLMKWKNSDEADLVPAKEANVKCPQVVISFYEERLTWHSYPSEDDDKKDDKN
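Compound inhibition of the preformed complex between 50 nM HP1-beta and 50 nM biotinylated H3K9me3 peptide was read by AlphaScreen. Buffer was PBS pH 7.4 with 0.01% Tween-20. Incubations ran 30 min at room temperature, with 10 ug/mL donor/acceptor beads.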
BAZ2B block = BAZ2B (human) inhibition; Potency, µM (highest dose often 114 µM), without a hit: at the highest dose activity change, negative = inhibition, most hits filed as inhibitors; actives 4.4% (n = 360,000); AlphaScreen BAZ2B-H3K14Ac peptide displacement; Q9UIF8; further: on the % scale 0 is the no-effect control and ±100 the full control effect; nearly all actives have a fitted effect of over 60% in size
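Inhibition is scored as reduced AlphaScreen emission. The BAZ2B/b-H3(5-23)K14Ac complex (50 nM each) in PBS pH 7.4, 0.01% Tween-20 meets compound (up to 110 uM) for 30 min at RT before bead addition.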
JMJD2A Tudor inh = JMJD2A Tudor domain (human) inhibition | AID 504339 | AlphaScreen JMJD2A-Tudor / H3K4me3 peptide binding | Potency, µM (top dose mostly 114 µM), inactives show at the top dose activity change, negative = inhibition, actives largely listed as inhibitors | O75164 | actives 4.4% (n = 390,000); further: on the % scale 0 is the no-effect control and ±100 the full control effect; nearly all actives have a fitted effect of over 50% in size
The depositor's hits bear a star; i = inactive; u = inconclusive; x = not tested or not shown; [ ] = remark or other dose. The call rests on the fitted dose curve; in most records, active means well fitted curve in the direction sought with a large enough effect; inconclusive means small, poorly fitted or top-dose-only effect, or another doubt; inactive means no such curve, though single readings can be large; an effect the other way counts as inactive or inconclusive. Potency means the concentration at half of the fitted maximal effect.

SMILES	12-LOX inh	PLK1 PBD inh	G9a inh	HP1b chromo inh	BAZ2B block	JMJD2A Tudor inh
O=C(Oc1cccc2cccnc12)c1cccc(-n2cnnn2)c1	1.8%	-8.9%	5.62µM*	28.0%	u	-26.4%
COc1ccc(S(=O)(=O)Oc2ccc(C(=S)N3CCOCC3)cc2OC)cc1	0.0%	-5.1%	x	19.6%	-3.7%	-22.1%
CSc1ccc(Cl)c(C(=O)NCC(C)C)c1	-1.0%	-13.7%	4.1%[59 µM]	16.4%	-4.4%	-5.5%
Cc1cccc(NC(=O)CSCC(=O)Nc2ccc(S(=O)(=O)N3CCCCC3)cc2)c1	u	3.6%	31.6µM*	49.0%	-2.0%	-14.1%
CCN(CC)c1ccc(/C=N/NC(=O)c2cnccn2)cc1	4.8%	-7.0%	56.2µM*	34.4%	x	-15.5%
COc1ccc(-c2cc(C(=O)N3CCN(c4ccccc4)CC3)c3ccccc3n2)cc1	-11.4%	2.6%	39.8µM*	5.6%	-38.2%	-28.9%
COc1ccc(S(=O)(=O)Nc2cc(C(=O)NCCCN3CCOCC3)ccc2N2CCOCC2)cc1	u	-12.0%	u	68.0%	-32.3%	-22.0%
CCOC(=O)C1=C(CS(=O)(=O)c2ccc(C(C)(C)C)cc2)NC(=O)NC1c1cccc(OC)c1 (stereo not drawn)	0.0%	x	u	30.4%	-0.4%	-16.0%
Cc1ccccc1OCC(=O)N/N=C1\SCC(=O)N1Cc1ccccc1	11.1%	26.7µM*	-12.7%[59 µM]	u	-28.8%	-20.6%[57.1 µM]
COc1ccccc1C(=O)NNC(=O)c1cccc(C)c1	-15.6%	16.8µM*	x	-15.1%	-0.2%	u
CSCC[C@H](NC(=O)C1CCN(S(=O)(=O)c2ccc(C)cc2)CC1)C(=O)NC1CCS(=O)(=O)C1 (stereo partly drawn)	6.1%	-10.4%	56.2µM*	22.9%	-3.7%	-14.4%
COc1ccc(N=Nc2nc3ccc(Br)cc3n2C)cc1	-24.9%	u	6.31µM*	u	63.1µM*	u
CCc1nc2nc(C)cc(Nc3ccc(Br)cc3F)n2n1	u	x	-31.6%[59 µM]	52.6%	-1.1%	-17.5%
COc1ccc(CCN2C(=O)c3ccccc3NC2c2cc(Cl)c(O)c(OC)c2)cc1 (stereo not drawn)	-34.4%	-0.9%	70.8µM*	-12.4%	-15.1%	-23.1%
CCOC(=O)C1=C(C)NC(=O)C(C#N)C1c1ccncc1 (stereo not drawn)	-0.1%	-6.4%	7.1%	16.5%	-1.6%	-6.7%
CCOC(=O)CNC(=O)CSc1nc(-c2ccccc2)ns1	-28.3%	13.4µM*	10µM*	-24.4%	-5.1%	-11.7%
CCOC(=O)c1cnc2ccc(C(=O)OC)cc2c1Nc1ccc(N2CCOCC2)cc1	-16.3%	x	12.6µM*	u	17.8µM*	50.1µM*
O=C1CC(c2cc(Cl)ccc2F)c2c(n3c(nc4ccccc43)[nH]c2=O)N1 (stereo not drawn)	6.7%	x	x	x	x	x
COc1ccc(OC)c(-c2csc(NC(=O)Cc3ccc(F)cc3)n2)c1	-12.5%	-7.1%	-15.8%	-14.3%	-38.8%	u
CC(=O)NCCC(=O)Nc1cc(S(=O)(=O)N2CCCCC2)ccc1N1CCCCC1	402.0%	-3.0%	5.7%[12.7 µM]	29.4%	3.8%	-11.3%
Cc1ccc(-c2nc3ccc(Br)cn3c2Cc2ccsc2)cc1	3.16µM*	-18.6%	x	x	x	x
COc1ccc(/C=N/N=C2/NC(=O)C(CC(=O)O)S2)cc1OCc1ccccc1Cl (stereo not drawn)	3.3%	-24.0%	-12.9%	-12.8%	50.1µM*	u
Cc1ccc(C(=O)Nc2nc(-c3ccc([N+](=O)[O-])cc3)cs2)o1	-17.4%	-10.6%	0.0%[59 µM]	29.3%	-33.9%	-5.6%
Cc1ccc(C(C)C)c(OCC(=O)Nc2ccc(N3CCN(S(C)(=O)=O)CC3)cc2)c1	24.2%	-4.9%	10µM*	25.8%	-12.7%	-6.0%
CCCCNC(=O)CN1CCN(c2ccc(NC(=O)c3ccc(OC)cc3)cc2C(=O)O)CC1	-1.2%	x	-3.6%[59 µM]	16.3%	-3.2%	u
SMILES	12-LOX inh	PLK1 PBD inh	G9a inh	HP1b chromo inh	BAZ2B block	JMJD2A Tudor inh
Cc1ccc(C(=O)OCC(=O)N2CCc3ccccc32)cc1	7.3%[57.4 µM]	-5.7%	24.9%	18.8%	-24.2%	-5.2%
CCc1ccccc1Nc1nc2ccccc2n1C	25.6%	2.0%	12.8%	33.7%	-18.5%	-12.6%
CN(Cc1ccccc1)c1oc(-c2ccco2)nc1C#N	i	-7.7%	u	u	44.7µM*	u
Cc1cc(NC(=O)CSc2ccc3nnc(-c4cccc(F)c4)n3n2)no1	44.7µM*	-23.4%	22.4µM*	24.3%	-2.4%	-0.6%
COCCNC(=O)c1cc(S(=O)(=O)N(C)c2ccccc2OC)ccc1C	-5.2%	-14.6%	28.2µM*	49.5%	-14.0%	-3.8%
O=C(NCCN1CCOCC1)c1ccc(Cl)c(S(=O)(=O)N2CCCCCC2)c1	-2.2%	-5.7%	-15.5%[59 µM]	43.9%	20.3%	-5.3%
O=C(Cc1ccc(Br)cc1)Nc1ccccc1N1CCCC1	-2.7%	-0.3%	50.1µM*	-3.3%	u	u
Cn1c(=O)c2c(SCC(=O)NCC3CCCO3)nc(-c3cccs3)nc2n(C)c1=O (stereo not drawn)	x	x	50.1µM*	x	-0.5%	x
CCn1c(=O)n(CC(=O)N2CC(C)CC(C)C2)c(=O)c2ccccc21 (stereo not drawn)	0.0%	-2.0%	27.7%[59 µM]	27.5%	9.7%	1.3%
CCN(CC)S(=O)(=O)c1ccc(N2CCCC2)c(NS(=O)(=O)c2ccc([N+](=O)[O-])cc2)c1	-14.6%	-22.2%	10µM*	2.3%	-38.0%	-25.9%[57.1 µM]
COc1ccccc1NCCC(=O)O	u	-5.2%	-3.5%	45.0%	-12.2%	-8.1%[11.4 µM]
COc1cc(/C=N/NC(=O)c2ccc3c(c2)OCCO3)cc(Br)c1O	11.0%[57.4 µM]	-4.3%	13.4%	38.7%	-10.2%	-21.1%
CCOc1ccc(C(=O)Nc2c(C)nc(Nc3ccccc3)nc2Nc2ccccc2)cc1OCC	-29.7%	x	-26.8%[59 µM]	23.0%	-30.6%	-12.3%
Cc1ccc(-c2csc(N3CCN(c4cc5c(cc4Cl)nc(C)n5CCN4CCCCC4)CC3)n2)cc1	u	u	44.7µM*	-24.5%	-38.3%[57.1 µM]	39.8µM*
Cc1cc(C2=NNC(=Nc3ccccc3)SC2)c(C)n1CC1CCCO1 (stereo not drawn)	-21.1%	x	x	x	x	x
Cc1ccccc1C(=O)N1CCc2nc(C(C)C)nc(-c3ccc(O)cc3)c2C1	-21.3%	x	x	x	x	x
Brc1c(CSc2nc3ccccc3s2)nc2ncccn12	-14.8%	-21.2%	u	45.6%	9.0%	-4.2%
O=C(CN1C(=O)C2CCCCC2C1=O)Nc1nc(-c2ccccn2)cs1 (stereo not drawn)	-22.4%	23.8µM*	u	u	35.5µM*	79.4µM*
COC(=O)c1ccccc1NC(=O)C1CCN(C(=O)Cc2ccccc2)CC1	-0.7%	-15.0%	43.0%	35.6%	-17.1%	-13.9%

Screening data deposited in PubChem by National Center for Advancing Translational Sciences (NCATS).
